# PAFAH2 inh: inhibitors of human PAFAH2 | inhibition, % at 3.39 µM | actives 0.99% (n = 340,000) | Q99487 | recombinant PAFAH2, FP-rhodamine activity probe, fluorescence polarization;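 active = inhibition above the mean over all tested compounds plus 3 SD, cut at about 30% in these data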;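 also: inhibitors block probe labeling of enzyme so polarization drops; 0% = enzyme with DMSO and 100% = wells lacking PAFAH2 protein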
# PKA-R1A activ: activators of PKA-R1A complex; P00514+P68181; PKA-R1A dissociation, Cy5-IP20 fluorescence polarization; scaled: DMSO 0%, 113 µM cGMP 100%; activation, % at 11.4 µM; actives 0.083% (n = 340,000); AID 504707;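 active = percent activation above the mean of all tested compounds plus 3 SD, cut at about 19% in these data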;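 also: higher means more PKAc released from R1A so a rise in polarization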
# pPAFAH inh: inhibitors of human plasma PAF acetylhydrolase (pPAFAH); recombinant pPAFAH, FP-rhodamine probe fluorescence polarization; inhibition, % at 3.39 µM; actives 1.5% (n = 330,000);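 active = inhibition above the mean inhibition across the screen plus 3 SD, cut at about 25% in these data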;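 also: inhibitors block binding of the rhodamine activity-based probe so polarization drops; 0% = enzyme with DMSO and 100% = wells lacking pPAFAH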
# Target sequence (Q13093 whole entry, looked up): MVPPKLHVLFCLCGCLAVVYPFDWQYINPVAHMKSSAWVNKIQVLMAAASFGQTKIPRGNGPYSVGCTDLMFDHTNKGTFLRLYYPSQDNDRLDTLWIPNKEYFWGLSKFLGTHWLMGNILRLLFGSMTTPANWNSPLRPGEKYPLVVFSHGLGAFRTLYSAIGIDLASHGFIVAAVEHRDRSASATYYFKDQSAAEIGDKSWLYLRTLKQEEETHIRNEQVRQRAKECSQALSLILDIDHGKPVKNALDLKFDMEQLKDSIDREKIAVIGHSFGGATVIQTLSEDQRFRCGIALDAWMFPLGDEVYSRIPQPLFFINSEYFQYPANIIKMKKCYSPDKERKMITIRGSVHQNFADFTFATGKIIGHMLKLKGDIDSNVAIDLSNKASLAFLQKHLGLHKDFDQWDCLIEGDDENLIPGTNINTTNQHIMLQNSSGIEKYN
# PAFAH1B3 inh: inhibitors of human PAFAH1B3; Q15102; recombinant PAFAH1B3, FP-rhodamine probe, fluorescence polarization; inhibition, % at 3.39 µM; actives 0.28% (n = 340,000);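 active = inhibition above the screen-wide average of all tested compounds plus 3 SD, cut at about 25% in these data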;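 also: 0% = enzyme with DMSO only and 100% = wells lacking PAFAH1B3 protein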
# Target sequence (Q15102 whole entry, looked up): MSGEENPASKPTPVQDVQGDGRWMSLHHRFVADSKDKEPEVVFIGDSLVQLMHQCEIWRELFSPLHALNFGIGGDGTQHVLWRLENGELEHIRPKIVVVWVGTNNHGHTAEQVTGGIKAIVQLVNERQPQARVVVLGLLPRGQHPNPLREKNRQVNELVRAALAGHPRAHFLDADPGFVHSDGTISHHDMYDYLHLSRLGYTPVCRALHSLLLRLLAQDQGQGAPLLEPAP
# PAFAH1B2 inh: inhibitors of human PAFAH1B2. AID 492953. inhibition, % at 3.39 µM. recombinant PAFAH1B2, FP-rhodamine activity probe, fluorescence polarization. P68402. actives 1.2% (n = 340,000);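 active = inhibition above the mean of all tested compounds plus 3 SD, cut at about 24% in these data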;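 also: 0% = enzyme with DMSO and 100% = wells lacking PAFAH1B2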
# PKA-R2B act: PKA-R2B complex activation | activation, % at 11.4 µM | actives 0.079% (n = 340,000) | PKA-R2B holoenzyme dissociation, Cy5-IP20 fluorescence polarization; R2B truncated from residue 108, S112A mutant; 0% DMSO only, 100% 113 µM cGMP | P22694+P31323 | AID 504700;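 active = activation above a cutoff set at the mean over all compounds plus 3 SD, cut at about 18% in these data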;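 also: higher means more holoenzyme dissociation and a rise in polarization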
# PAFAH2 FP conf: confirmation of human PAFAH2 inhibitors; inhibition, % at 3.39 µM; shares compounds with PAFAH2 inh; recombinant PAFAH2, FP-rhodamine activity probe, fluorescence polarization; actives 65% (n = 2,300); AID 493030;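 active = mean inhibition over three repeats above a set limit taken from the earlier primary screen, cut at about 30% in these data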;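 also: inhibitor blocks binding of rhodamine activity probe so polarization falls; 0% = enzyme with DMSO and 100% = wells lacking PAFAH2 protein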
# * = called active by the depositor; . = not tested or not shown. In the library only some 2.6% were active in any assay of this set; here they are far more common.
SMILES,PAFAH2 inh,PKA-R1A activ,pPAFAH inh,PAFAH1B3 inh,PAFAH1B2 inh,PKA-R2B act,PAFAH2 FP conf
COc1ccc(S(=O)(=O)NCCc2c(C)nn(C)c2Oc2ccccc2)cc1,-1.6,-4.7,9.1,3.9,4.8,-11.2,.
O=C(O)c1cc(NC(=O)c2ccc([N+](=O)[O-])cc2)cc(NC(=O)c2ccc([N+](=O)[O-])cc2)c1,2.9,0.6,3.4,5.0,15.0,14.1,.
Cc1cc(C(=O)OCC(=O)Nc2cc(S(=O)(=O)N3CCOCC3)ccc2Cl)c(C)o1,35.3*,-12.1,7.8,9.1,-0.4,-1.4,30.7*
CN(C)c1nc(Oc2ccc(C(=O)OCC(=O)Nc3ccccc3)cc2)nc(N(C)C)n1,89.9*,1.3,23.3,0.1,1.0,8.7,76.2*
CCN(CC)S(=O)(=O)c1ccc2c(c1)nc(CCC(=O)OCC(=O)Nc1cc(Cl)cc(Cl)c1)n2C,73.1*,-3.9,6.3,-14.7,-3.7,-1.6,83.5*
CC1CC(C)CN(C(=O)CNS(=O)(=O)c2ccc(Br)s2)C1 (configuration not stated),4.2,-6.2,-3.4,8.0,21.5,-8.0,.
Cc1ccc(CNC(=O)CCc2cn(C)c3ccccc23)cc1,5.4,1.4,2.8,3.1,6.1,-5.2,.
C=C(C)CNC(=O)C1CCC(=O)N(CCCc2ccccc2)C1 (configuration not stated),17.6,4.3,1.8,9.0,5.6,6.0,.
CC(C)CCNC(=O)C(c1ccncc1)N(Cc1cccs1)C(=O)Cn1nnc(-c2ccc(F)cc2)n1 (configuration not stated),40.2*,-8.0,7.5,1.5,2.6,-10.4,13.3
O=C1CCC[C@@H]2[C@H]3CCC[N+]4([O-])CCC[C@@H](CN12)[C@@H]34 (some centres not stated),3.5,-6.1,5.3,1.2,-4.0,-0.3,.
COc1ccc(CCNC(=O)COC(=O)/C=C/c2cc(OC)ccc2OC)cc1,31.6*,5.5,2.8,1.8,9.3,10.3,16.1
Cc1cc(C(=O)N/N=C2\CC(=O)CC(C)(C)C2)n[nH]1,0.6,-5.0,5.0,-1.8,-1.9,-0.7,.
COc1cccc(/C=C/C(=O)OCC(=O)NC2CC2)c1,41.1*,11.1,1.9,9.2,0.6,6.6,38.4*
O=[N+]([O-])c1cccc(C(=Nc2cccc(Cl)c2)NO)c1,1.9,-12.7,0.4,10.4,5.5,5.4,.
COc1cc(/C=C/C(=O)OCC(=O)N2CCC(C)CC2)ccc1OCC#N,41.6*,-3.4,0.4,8.8,1.1,-15.6,22.2
N#Cc1c(NC(=O)CSc2nnc(-c3ccco3)n2-c2ccccc2)sc2c1CCC2,7.7,-10.6,13.2,2.3,2.8,-13.2,.
COc1ccc(CNC(=O)CCn2c(=O)[nH]c3ccccc3c2=O)cc1,2.7,-11.7,7.0,1.7,0.0,-13.3,.
CN(CCc1ccccc1)C(=O)c1ccc(NC(=O)Cc2ccc(NC(=O)C3CCCN(S(=O)(=O)c4cccc([N+](=O)[O-])c4)C3)cc2)cc1 (configuration not stated),-22.5,-3.5,.,-18.2,-12.6,-3.4,.
Cc1ccccc1NC(=O)Cc1nc(-c2c[nH]c(C(=O)N3CCCC3)c2)cs1,40.4*,4.9,22.5,-0.6,2.8,-1.1,13.2
O=C(COC(=O)c1ccc(O)cc1)Nc1ncc(Cl)cc1Cl,37.9*,5.4,8.0,-1.2,1.9,-0.7,28.7
CCc1ccccc1NC(=O)C1CCCN(c2nccc(C)n2)C1 (configuration not stated),-5.4,5.6,0.4,1.3,6.4,7.8,.
Cn1c(=O)n(Cc2ccccc2Cl)c(=O)c2c1[nH]c(=S)n2C,1.2,-8.7,0.3,10.9,2.4,0.5,.
O=C(COC(=O)c1ccc(NS(=O)(=O)c2cccs2)cc1O)NC1CCCCC1,33.5*,-2.0,17.6,12.4,7.9,-5.2,16.9
C/C(=N\OC(=O)c1ccc(C)cc1)c1sc(C)nc1C,54.8*,8.1,24.4,0.1,1.9,3.8,43.1*
COc1ccc(N(Cc2ccccc2)S(=O)(=O)c2cc(C(=O)O)ccc2Cl)cc1,-3.3,0.2,-2.8,-1.3,3.3,-10.1,.
SMILES,PAFAH2 inh,PKA-R1A activ,pPAFAH inh,PAFAH1B3 inh,PAFAH1B2 inh,PKA-R2B act,PAFAH2 FP conf
Cc1ccc(S(=O)(=O)NCCSc2ncccn2)cc1,10.4,-5.0,1.3,3.0,6.5,2.3,.
CC(NC(=O)COC(=O)c1cccs1)c1ccccc1 (configuration not stated),59.7*,-0.7,1.3,9.7,3.3,11.0,47.2*
O=C(COC(=O)c1cccs1)Nc1ccc(S(=O)(=O)N2CCOCC2)cc1,-6.0,0.7,-0.1,8.6,11.0,4.8,.
CC(C)(C)C1=CC(O)(c2ccccc2)C=C(C(C)(C)C)C1=O,0.7,-8.9,4.1,1.9,6.3,-9.9,.
O=C(COC(=O)c1cccs1)Nc1cccc(S(=O)(=O)N2CCOCC2)c1,63.9*,-11.6,3.0,3.9,-2.6,9.6,63.2*
CC(NS(=O)(=O)c1ccc(Cl)c(Cl)c1)C(=O)OCC(=O)Nc1ccc2c(c1)OCO2 (configuration not stated),30.9*,-1.3,10.5,5.2,3.4,0.6,23.9
O=c1cc(-c2ccccc2)nc2cc(-c3ccc(Br)cc3)[nH]n12,3.4,-5.1,3.1,17.8,8.1,-1.1,.
COc1ccc(OC)c(CCNC(=O)CN2C(=O)CCSc3ccccc32)c1,35.7*,9.6,2.3,17.2,15.9,-18.1,-6.5
Cc1cccn2c(=O)c3cc(S(=O)(=O)c4ccccc4)c(=N)n(Cc4cccnc4)c3nc12,37.9*,5.7,3.5,10.1,5.5,2.3,32.6*
Cc1ccc(C(=O)COC(=O)c2ccc(Cl)c(N)c2)s1,32.1*,1.7,7.4,8.0,-2.0,-5.7,22.3
COc1cccc(CN2CCNC(=O)C2CC(=O)N(C)CCC2CCOCC2)c1OC (configuration not stated),4.6,-5.3,-1.4,8.1,5.4,-3.0,.
COc1ccc(OC)c(NC(=O)CSc2nncc(=O)n2N)c1,0.1,-0.1,-2.2,7.9,-5.0,2.8,.
N#Cc1ccc(CSc2nc(N)cc(=O)[nH]2)cc1,-0.3,-7.7,4.3,6.2,18.9,-7.0,.
Cc1ccsc1C(=O)OCC(=O)NCCCc1ccccc1,29.8*,-12.2,13.1,-0.6,11.1,-6.4,12.6
COc1ccc(C(=O)OCC(=O)Nc2c(C)cccc2C)cc1,67.4*,4.9,8.2,1.8,0.3,1.8,60.1*
COc1cc2[nH]c3c(Cl)ncnc3c2cc1OC,5.0,-4.9,1.5,5.6,-1.2,7.5,.
Fc1cccc(F)c1/C=C/c1ccc2ccccc2n1,-9.5,-9.4,3.5,2.6,-2.6,-7.0,.
O=C(COC(=O)c1cccs1)NC1CCCCC1,76.0*,-16.8,11.5,3.5,5.3,-5.6,84.7*

# Bioassay records (PubChem BioAssay)
